Source: PubChem BioAssay
In the library only some 7.4% were active in any assay of this set; here they are far more common.
FLuc modulator – inhibits or activates purified firefly luciferase, miR-21 counter-screen; P08659; purified FLuc, Km substrates, luminescence inhibition; Potency, µM (top dose mostly 57.5 µM), without a hit: at the top dose activity change, negative = inhibition, most hits filed as inhibitors; 6.9% of 360,000 active; AID 588342;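 note: plate controls were vehicle for no effect and reference inhibitor for full effect; nearly all actives have a fitted effect of over 55% in size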
Target sequence (P08659 whole entry, looked up): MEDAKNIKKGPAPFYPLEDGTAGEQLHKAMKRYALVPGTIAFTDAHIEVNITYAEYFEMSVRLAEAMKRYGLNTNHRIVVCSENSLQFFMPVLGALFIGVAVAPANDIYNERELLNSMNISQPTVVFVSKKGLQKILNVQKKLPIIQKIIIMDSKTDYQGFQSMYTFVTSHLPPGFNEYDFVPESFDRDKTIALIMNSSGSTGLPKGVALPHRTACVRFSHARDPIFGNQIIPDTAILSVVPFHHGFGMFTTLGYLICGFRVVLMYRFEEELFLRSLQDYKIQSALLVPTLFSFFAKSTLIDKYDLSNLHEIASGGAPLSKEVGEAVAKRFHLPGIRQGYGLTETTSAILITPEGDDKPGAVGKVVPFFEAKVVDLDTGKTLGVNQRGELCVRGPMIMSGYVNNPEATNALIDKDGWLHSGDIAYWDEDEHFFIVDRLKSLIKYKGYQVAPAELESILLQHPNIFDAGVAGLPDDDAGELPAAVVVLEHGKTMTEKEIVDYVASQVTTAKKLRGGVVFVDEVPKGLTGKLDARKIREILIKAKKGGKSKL
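Purified P. pyralis luciferase, 10 nM final, with Km-level 10 uM D-luciferin and 10 uM ATP in 50 mM Tris acetate pH 7.5, 10 mM Mg acetate, 0.01% Tween-20, 0.05% BSA; 6-point qHTS titration about 60 µM downward; luminescence read.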
SMN2 splice enh – enhancers of SMN2 splice variant expression | HEK293 SMN2-luciferase splicing reporter, luminescence, 30-36 h | Potency, µM (titrated, usually from 46.1 µM), without a hit: top-dose activity change, positive = activation, actives largely listed as activators | 2.8% of 210,000 active; note: % of control where 0% means no effect; nearly all actives have a fitted effect of over 55% in size
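HEK293 cells carry an SMN2 […]–luciferase reporter in which exon 7 inclusion puts luciferase in frame. Cells were plated 10-12 h before compound addition, then incubated 30-36 h at 37C. ONE-Glo luminescence was read; sodium butyrate at 4.5 mM final served as control.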
Rab9 prom act – Rab9 promoter activation; Huh7 Rab9 promoter-luciferase reporter, luminescence, 24 h; Potency, µM (top dose mostly 9.22 µM), for inactives: at the highest dose activation, negative = inhibition, most hits filed as activators; 2.8% of 320,000 active; AID 485297; note: % of control where 0% means no effect; nearly all actives have a fitted effect of over 60% in size
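Huh7 reporter line, Rab9 promoter upstream of luciferase. Compound exposure 24 h at 37 °C in reduced-serum medium with 10% FBS. Read-out: luminescence.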
Luc counter – Kinase-Glo luciferase inhibition (counter-screen); 0.28% of 200,000 active; Q27757; Potency, µM (highest dose often 38.3 µM), inactives show at the top dose activity change, negative = inhibition, usual class: inhibitors; Kinase-Glo luciferase, ATP luminescence, 8 min; note: % is set by controls: 0 for no effect and ±100 for the full control effect; nearly all actives have a fitted effect of over 60% in size
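Inhibition of Kinase-Glo luciferase light generation was assessed at 10 uM ATP in pH 7.2 imidazole buffer, with luminescence measured after eight minutes at ambient temperature.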
ELG1 genotoxic – induces genotoxicity in HEK293T cells with luciferase-tagged ELG1. HEK293T ELG1-luciferase reporter, luminescence, 16 h. 1.3% of 330,000 active. Potency, µM (doses to about 46 µM), without a hit: at the highest dose activity change, positive = activation, actives largely listed as activators. AID 504466; note: % of control where 0% means no effect; nearly all actives have a fitted effect of over 60% in size
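DMSO vehicle served as control against compound-treated ELG1-luciferase HEK293T cells; exposure lasted 16 hr at 37 °C and 5% CO2, followed by ONE-Glo luminescence detection after 30 min.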
NPC1 prom act – activates the NPC1 promoter | Huh7 NPC1 promoter luciferase reporter, 24 h | Potency, µM (titrated, usually from 9.22 µM), inactives show top-dose activation, actives largely listed as activators | 2.4% of 320,000 active | AID 485313; note: % of control where 0% means no effect; nearly all actives have a fitted effect of over 60% in size
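Luciferase expression driven by the NPC1 promoter was measured in stably transfected Huh7 cells after a 24 h compound incubation, using a luciferase reagent and a luminescence read.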
The depositor's hits bear a star; [ ] = another dose, or the depositor's remark. Calls come from the whole dose curve; as a rule, active = well fitted curve in the direction sought with a large enough effect; inconclusive = small, poorly fitted or top-dose-only effect, or another doubt; inactive = no such curve, though single readings can be large; an effect the other way counts as inactive or inconclusive. Potency is the fitted concentration of half-maximal effect.

Results for CCCCC(=O)Nc1cc(C(=O)NCCc2ccccc2)ccc1Cl ?
FLuc modulator: -4%; SMN2 splice enh: 7.9µM*; Rab9 prom act: 2.5µM*; Luc counter: 2%; ELG1 genotoxic: inconclusive; NPC1 prom act: 2.2µM*

What do the screens show for `Oc1sc(C=Nc2ccc(F)cc2)c2ccccc12`?
FLuc modulator: inconclusive; SMN2 splice enh: 10µM*; Rab9 prom act: 2.8µM*; Luc counter: -2%; ELG1 genotoxic: 14%; NPC1 prom act: 3.2µM*

How did COc1ccc(CC(=O)Nc2nccs2)cc1S(=O)(=O)N1CCOCC1 do in these assays?
ELG1 genotoxic: -1%

What do the screens show for `Cc1ccc(O)c(C2=NNC(c3ccc(Cl)cc3)C2)c1` (configuration not stated)?
FLuc modulator: 27µM*; Rab9 prom act: 27%; ELG1 genotoxic: 5%; NPC1 prom act: 0%

How did O=C(O)c1ccccc1OC(=O)C12CC3CC(CC(C3)C1)C2 do in these assays?
FLuc modulator: inconclusive; SMN2 splice enh: 4%; Rab9 prom act: 1%; Luc counter: 1%; ELG1 genotoxic: -1%; NPC1 prom act: -1%

Results for Cc1cc(-c2nnco2)c(C)n1-c1ccccc1 ?
FLuc modulator: 12µM*; SMN2 splice enh: inconclusive; Rab9 prom act: inconclusive; Luc counter: -2%; ELG1 genotoxic: 11µM*; NPC1 prom act: inconclusive

Results for Cc1nnc(SCC(=O)Nc2nsc(-c3ccccc3)n2)s1 ?
FLuc modulator: inconclusive; SMN2 splice enh: 16%; Rab9 prom act: 17%; Luc counter: 2%; ELG1 genotoxic: -4%; NPC1 prom act: 10%

How did CCOc1ccccc1NC(=O)C1CCCN(S(=O)(=O)c2cccs2)C1 (configuration not stated) do in these assays?
FLuc modulator: 1%; SMN2 splice enh: -38%

How did O=C(Cc1ccccc1)c1ccc2c(c1)OCCO2 do in these assays?
FLuc modulator: 8.5µM*; SMN2 splice enh: inconclusive; Rab9 prom act: 2.8µM*; Luc counter: -15%; ELG1 genotoxic: 18µM*; NPC1 prom act: 2.5µM*

Results for Cc1cccc(N/C=C/C(=O)c2cccs2)c1C ?
FLuc modulator: 0.34µM*; SMN2 splice enh: 2µM*; Rab9 prom act: inconclusive; Luc counter: inconclusive; ELG1 genotoxic: 1.8µM*; NPC1 prom act: 29%

How did O=C(Nc1ncc(Cc2ccc(Cl)cc2)s1)c1ccc2c(c1)CC(c1ccccc1)OC2=O (configuration not stated) do in these assays?
FLuc modulator: 0%; SMN2 splice enh: -6%

How did O=C(CSc1nnc2sc3ccccc3n12)c1ccco1 do in these assays?
FLuc modulator: 11µM*; SMN2 splice enh: 11µM*; Rab9 prom act: inconclusive; Luc counter: -3%; ELG1 genotoxic: inconclusive; NPC1 prom act: 23%

How did COc1cc(Cn2c(=O)sc3ccccc32)ccc1OCCC(C)C do in these assays?
FLuc modulator: -7%; SMN2 splice enh: -19%

Results for COc1cccc(CNC(=O)CSC2=Nc3ccccc3C3=NC(C(C)C)C(=O)N23)c1 (configuration not stated) ?
FLuc modulator: 1%

How did COC(=O)CCCC1=CC2=C(c3ccccc3)C(=O)C(C)(OC(=O)C3CCCC3)C(=O)C2=CN1CCCOC(C)C (configuration not stated) do in these assays?
SMN2 splice enh: 0%[9.22 µM]; Luc counter: -8%[7.66 µM]

What do the screens show for `CN(Cc1ccon1)C(=O)c1ccc2nc(Cc3cccc(Cl)c3)oc2c1`?
FLuc modulator: 4%; Rab9 prom act: -8%; ELG1 genotoxic: 0%; NPC1 prom act: 6%

Results for COc1cc(OC)c(C(=O)O/N=C(\N)c2ccc(C)cc2)cc1OC ?
FLuc modulator: inconclusive; Rab9 prom act: 3%; ELG1 genotoxic: 0%; NPC1 prom act: -2%

What do the screens show for `NS(=O)(=O)c1ccc(N=NN2CCCCC2)cc1`?
FLuc modulator: 17µM*; Rab9 prom act: inconclusive; Luc counter: -3%; ELG1 genotoxic: 11%; NPC1 prom act: inconclusive

Results for Cc1ccc(C(=O)Nc2nnc(CC(=O)N/N=C/c3ccc(O)c(O)c3)s2)cc1 ?
FLuc modulator: 4.8µM*; Rab9 prom act: -5%; ELG1 genotoxic: 6%; NPC1 prom act: 20%

What do the screens show for `CCOC(=O)c1ccc(NC(=O)c2cc3cc(C)ccc3n2C)cc1`?
FLuc modulator: 3%

Results for Cc1ccccc1C(=O)OCc1nnc(-c2ccc(Cl)cc2)o1 ?
FLuc modulator: 19µM*; SMN2 splice enh: 11%; Rab9 prom act: 21%; Luc counter: -5%; ELG1 genotoxic: 8%; NPC1 prom act: -1%

Results for CCN1CCN(C(=O)N[C@H](C(=O)N[C@@H]2C(=O)N3C(C(=O)O)=C(CSc4nnnn4C)CS[C@@H]23)c2ccc(O)cc2)C(=O)C1=O ?
SMN2 splice enh: 0%[20.6 µM]; Luc counter: -3%[17.1 µM]

What do the screens show for `CC(C)CCNc1ncnc2c1cnn2-c1cccc(Cl)c1`?
FLuc modulator: 17µM*

What do the screens show for `Nc1nc2ccc(C(=O)N3CCCCC3)cc2s1`?
FLuc modulator: -11%; Rab9 prom act: 0%; ELG1 genotoxic: 8%; NPC1 prom act: 1%

How did COc1ccc(-c2nc(-c3ccccc3)oc2NC(C)C)cc1 do in these assays?
SMN2 splice enh: -9%; Luc counter: 0%

How did FC(F)(F)c1cnc(-c2cnc(-c3cccnc3)nc2)c(Cl)c1 do in these assays?
FLuc modulator: inconclusive; SMN2 splice enh: 13µM*; Rab9 prom act: 4µM*; Luc counter: -3%; ELG1 genotoxic: inconclusive; NPC1 prom act: 2.5µM*

Results for Cc1cc(-c2nc3ncccc3o2)ccc1NC(=O)c1ccc(Cl)cc1 ?
FLuc modulator: 2%; SMN2 splice enh: 3%

How did COc1ccc(-c2cnnc(N/N=C/c3ccc(O)c(OC)c3)n2)cc1 do in these assays?
FLuc modulator: 1.2µM*; SMN2 splice enh: 13µM*; Rab9 prom act: -4%; Luc counter: -14%; ELG1 genotoxic: 7%; NPC1 prom act: -19%

How did COc1ccccc1C(=O)Nc1nc(-c2cccs2)c(NC(C)=O)s1 do in these assays?
FLuc modulator: 0.76µM*; SMN2 splice enh: inconclusive; Rab9 prom act: inconclusive; Luc counter: -6%; ELG1 genotoxic: 9.2µM*; NPC1 prom act: 19%

How did CC(C)c1ccc(C2=NC(c3ccncc3)=Nc3ccc(F)cc3N2)cc1 do in these assays?
FLuc modulator: 5%; SMN2 splice enh: -9%
